The campaign covered roughly 310,000 compounds. About 14,000 (4.5%) showed an effect of 50% or more. The effect is printed as a negative number. The list comes from a sample in which strong results are over-represented; it also holds similar structures and randomly drawn compounds.
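Note: peak tail current of the secondary pulse compared with the same well before compound.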

For the test, the target named is human ether-à-go-go-related gene (hERG) potassium channel (human, UniProt Q12809). Nature of the test: primary screen, population patch clamp on CHO cells stably expressing hERG; higher = less effect of the substance.
human ether-à-go-go-related gene (hERG) potassium channel, sequence (Q12809 whole entry, looked up): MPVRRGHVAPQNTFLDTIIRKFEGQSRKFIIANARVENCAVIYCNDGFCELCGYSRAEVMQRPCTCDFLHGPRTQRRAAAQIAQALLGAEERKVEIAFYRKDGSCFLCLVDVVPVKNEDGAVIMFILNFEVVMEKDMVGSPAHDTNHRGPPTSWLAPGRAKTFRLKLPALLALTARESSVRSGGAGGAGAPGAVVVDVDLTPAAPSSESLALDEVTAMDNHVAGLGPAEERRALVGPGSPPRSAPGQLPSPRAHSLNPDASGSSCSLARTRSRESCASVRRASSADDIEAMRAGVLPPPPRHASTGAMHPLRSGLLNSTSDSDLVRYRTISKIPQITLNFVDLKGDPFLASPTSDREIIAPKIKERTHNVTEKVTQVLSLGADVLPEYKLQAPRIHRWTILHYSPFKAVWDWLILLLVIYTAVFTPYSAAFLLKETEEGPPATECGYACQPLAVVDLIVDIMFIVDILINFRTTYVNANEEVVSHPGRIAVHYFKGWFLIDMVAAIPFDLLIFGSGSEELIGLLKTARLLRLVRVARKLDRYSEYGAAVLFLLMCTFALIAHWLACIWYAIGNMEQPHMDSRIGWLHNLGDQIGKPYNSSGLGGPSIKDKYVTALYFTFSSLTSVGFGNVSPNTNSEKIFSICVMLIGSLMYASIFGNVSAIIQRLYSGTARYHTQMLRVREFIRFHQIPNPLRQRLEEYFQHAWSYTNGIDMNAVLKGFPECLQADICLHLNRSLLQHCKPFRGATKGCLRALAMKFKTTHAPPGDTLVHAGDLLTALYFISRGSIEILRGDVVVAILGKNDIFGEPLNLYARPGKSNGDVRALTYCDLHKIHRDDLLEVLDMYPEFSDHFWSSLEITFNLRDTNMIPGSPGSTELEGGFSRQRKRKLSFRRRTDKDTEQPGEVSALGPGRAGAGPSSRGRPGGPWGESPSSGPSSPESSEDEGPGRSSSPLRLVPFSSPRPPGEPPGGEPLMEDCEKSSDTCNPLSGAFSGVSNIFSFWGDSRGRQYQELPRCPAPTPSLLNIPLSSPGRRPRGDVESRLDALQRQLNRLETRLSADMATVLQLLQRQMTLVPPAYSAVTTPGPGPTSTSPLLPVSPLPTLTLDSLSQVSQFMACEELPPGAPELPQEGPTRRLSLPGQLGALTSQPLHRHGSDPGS
On to `CC(NC(=O)Nc1ccc(Cl)cc1)C1CCCO1` (centres unmarked), for which the “hERG current change (%, negative = inhibition) at 10uM” value was 7.05%.

With `O=C1/C(=C2\C(=O)N(Cc3ccc(F)cc3)c3ccccc32)SC(=S)N1CCS(=O)(=O)O`, the “hERG current change (%, negative = inhibition) at 10uM” value came to 4.31%. Under `Cc1ccc(-c2nc(CS(=O)CC(=O)NC3CC3)c(C)o2)cc1` (centres unmarked) stands 6.39%; under `O=C(O)CCCNC(=O)/C(=C\c1ccccc1F)NC(=O)c1ccccc1`, 13.4%; under `Cc1ccc2nc(NC(=O)C3CCN(S(=O)(=O)c4cnc[nH]4)CC3)sc2c1`, 6.57%. On to `Cc1cccc(N2CC(C(=O)Nc3nnc(SCC(=O)Nc4cc(C)on4)s3)CC2=O)c1` (centres unmarked), for which the “hERG current change (%, negative = inhibition) at 10uM” value turned out to be 23%. As to `CCC1C(=O)C(C)(C)C(=O)OC1c1ccc([N+](=O)[O-])cc1` (centres unmarked), the “hERG current change (%, negative = inhibition) at 10uM” value is -7.26%. With `CNc1cnn(-c2ccc(C)cc2)c(=O)c1Sc1ccc(C)cc1`, the “hERG current change (%, negative = inhibition) at 10uM” value came out at -8.7%. To `O=C1CC[C@H](O)CCN1[C@H](CSc1ccc(Br)cc1)Cc1ccccc1` belongs -24.3%; to `CC(C)CNC(=O)COC(=O)c1c2c(nc3ccccc13)CCC2`, 4.12%; to `COc1ccc(S(=O)(=O)N(CC(=O)N2CCN(C)CC2)c2ccc(C)cc2)cc1OC`, -11%.

As to `N#Cc1ccccc1S(=O)(=O)N1CCN(C(=O)c2cn(-c3ccccc3)nc2-c2cccnc2)CC1`, the “hERG current change (%, negative = inhibition) at 10uM” value is listed as -48%.

On to `CCCC(=O)Nc1ccc2nc(SCC(=O)N3CCCC3)sc2c1`, for which the “hERG current change (%, negative = inhibition) at 10uM” value is reported as 2.52%. On to `COc1ccc(NC(=O)CN2CCN(c3ccccc3Cl)CC2)cc1`, for which the “hERG current change (%, negative = inhibition) at 10uM” value was -61.4%. Under `CCCCCCCn1c(=N)n(CC(O)c2ccco2)c2ccccc21.Cl` (centres unmarked) stands -86.9%. Under `CSc1ccc(C2NC(=O)c3c(sc4c3CCN(C)C4)N2)cc1` (centres unmarked) stands -60.6%; under `CCC1(c2ccccc2)NC(=O)N(CC(=O)Nc2ccccc2N2CCCCC2)C1=O` (centres unmarked), -15.8%.

As to `COc1cccc(C(=O)C2CCCN(Cc3cccc(OCCO)c3)C2)c1` (centres unmarked), the “hERG current change (%, negative = inhibition) at 10uM” value is -48.7%. For the compound `COc1ccc2nc(NC(=O)c3cccs3)sc2c1`, the “hERG current change (%, negative = inhibition) at 10uM” value was 8.71%. Take `Cc1cc2cc3c(cc2nc1SCC(=O)N1CCOCC1)OCO3`: the “hERG current change (%, negative = inhibition) at 10uM” value is on record as 2.58%. Take `CC1CN(c2ccnc3cc(Cl)ccc23)CC(C)O1` (centres unmarked): the “hERG current change (%, negative = inhibition) at 10uM” value is reported as -39.7%. Regarding `Cl.Cn1c2c(c3ccccc31)CCN1CCC[C@]21c1ccccc1`, the “hERG current change (%, negative = inhibition) at 10uM” value is listed as -60.7%. To `CCOc1ccc(C(=O)N2CCN(c3cnn(-c4ccccc4)c(=O)c3Cl)CC2)cc1` belongs -77.8%. On to `CCOc1cccc2sc(N(CCN(C)C)C(=O)c3ccc(Br)s3)nc12.Cl`, for which the “hERG current change (%, negative = inhibition) at 10uM” value is reported as -30.3%. Under `Cc1cc(N2CCN(C(=O)c3cccs3)CC2)c(F)cc1[N+](=O)[O-]` stands -67%.

For `O=C(CSc1nc(=O)n(CCCN2CCOCC2)c2c1CCCC2)Nc1ccc(F)c(F)c1`, the “hERG current change (%, negative = inhibition) at 10uM” value is on record as -58%. Turning to `O=C(NCCOc1ccccc1)c1cc([N+](=O)[O-])ccc1N1CCOCC1`, the “hERG current change (%, negative = inhibition) at 10uM” value was -62.1%. Turning to `O=C1Nc2ccc(Br)cc2/C1=C/C(=O)c1ccc2c(c1)OCO2`, the “hERG current change (%, negative = inhibition) at 10uM” value is on record as 9.53%.

Take `O=C(COC(=O)/C=C/C(=O)OCC(=O)Nc1ccccc1F)Nc1ccccc1F`: the “hERG current change (%, negative = inhibition) at 10uM” value is 12.9%. For the compound `COc1cc(OC)c2c(C)cc(=O)oc2c1C(CCN1CCN(c2ccccc2)CC1)c1ccc2c(c1)OCO2` (centres unmarked), the “hERG current change (%, negative = inhibition) at 10uM” value is reported as -11.1%.

With `COC(=O)C1CCN(c2ccc([N+](=O)[O-])cc2[N+](=O)[O-])CC1`, the “hERG current change (%, negative = inhibition) at 10uM” value is reported as -0.88%.

For `O=C(CSc1nc(-c2ccccc2)cc(=O)[nH]1)Nc1ccccc1`, the “hERG current change (%, negative = inhibition) at 10uM” value is listed as 18%. Under `Cc1cccc(N2CCN(C(=O)CCN3C(=O)C4C5C=CC(C5)C4C3=O)CC2C)c1` (centres unmarked) stands -18.2%.

Regarding `Cc1cc(C)c2c(CN3CCN(Cc4ccc5c(c4)OCO5)CC3)cc(=O)oc2c1C`, the “hERG current change (%, negative = inhibition) at 10uM” value is on record as -45.8%. `C/C=C(\C)C(=O)OC1C(C)=C2C(C1OC(=O)CCCCC)C(C)(OC(C)=O)CC(OC(=O)CCC)C1(O)C2OC(=O)C1(C)O` (centres unmarked): the “hERG current change (%, negative = inhibition) at 10uM” value is -6.49%. To `Cc1ccc(S(=O)(=O)N2CCCCC2)cc1C(=O)c1nccn1C` belongs -2.56%; to `CC(=O)N1CCC(C(=O)NC2CC(C)(C)Cc3c2cnn3-c2ccc(F)cc2)CC1` (centres unmarked), -25.3%. Under `CN(CC(=O)Nc1ccccn1)S(=O)(=O)c1ccc(Cl)cc1` stands -9.34%; under `CCc1nnc(NC(=O)CSc2ccc(-c3nc4ccccc4[nH]3)cn2)s1`, 5.82%. As for `COc1cccc(-c2ccc(NC(=O)C3CCCN(CCCn4cccn4)C3)cc2)c1` (centres unmarked), the “hERG current change (%, negative = inhibition) at 10uM” value is -64.1%.

For the compound `Nc1nnc(SCC(=O)NC2CCCCCCC2)s1`, the “hERG current change (%, negative = inhibition) at 10uM” value was found to be 16.9%. On to `O=C(COc1ccc2c3c(c(=O)oc2c1)CCC3)NC1CCCCC1`, for which the “hERG current change (%, negative = inhibition) at 10uM” value is on record as 4.83%. To `CCN1C(=O)C(CC(=O)Nc2ccc(OC)cc2)N(CCCN2CCN(c3ccc(F)cc3)CC2)C1=S` (centres unmarked) belongs -37.6%. To `O=C(O)C1CC(=O)N(c2ccc(Br)cc2)C1` (centres unmarked) belongs 4.94%.
